Our source for the outcome and AC50 values is PubChem BioAssay (EPA / NIEHS).

The target of assay [1] is Retinoic acid receptor RXR-alpha (Homo sapiens) (UniProt P19793). The assay is described as follows: OT_NURR1_NURR1RXRa_0480: Odyssey Thera (OT) 8-hour HEK293T Protein Complementation Assay for Nurr1/retinoid X receptor (RXR) (AID 2283385; active = hit-call score of the fitted dose curve at least 0.9, where 1 is the maximum). The method in brief: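 HEK293T cells expressing Nurr1 and RXRα fused to reporter fragments were dosed with compound for 8 hours. Complex formation was read as fluorescence intensity and analysed as gain of signal against DMSO as baseline.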
Retinoic acid receptor RXR-alpha (Homo sapiens), sequence (P19793 whole entry, looked up, the tested form may be a part): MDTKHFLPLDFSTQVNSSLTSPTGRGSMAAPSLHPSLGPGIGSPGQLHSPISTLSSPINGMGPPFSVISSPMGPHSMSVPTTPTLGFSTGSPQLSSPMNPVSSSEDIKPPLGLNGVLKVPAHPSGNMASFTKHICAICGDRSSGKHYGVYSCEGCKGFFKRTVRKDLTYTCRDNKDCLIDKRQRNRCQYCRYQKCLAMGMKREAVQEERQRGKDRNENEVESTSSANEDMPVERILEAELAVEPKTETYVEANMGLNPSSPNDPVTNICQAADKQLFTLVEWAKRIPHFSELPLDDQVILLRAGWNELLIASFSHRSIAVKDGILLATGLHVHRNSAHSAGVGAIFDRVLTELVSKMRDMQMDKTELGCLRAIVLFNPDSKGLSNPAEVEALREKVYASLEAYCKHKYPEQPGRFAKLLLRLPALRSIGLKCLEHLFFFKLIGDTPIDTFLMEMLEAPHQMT

For assay [2] the target is unchanged. The assay is described as follows: OT_NURR1_NURR1RXRa_1440: Odyssey Thera (OT) 24-hour HEK293T Protein Complementation Assay for Nurr1/retinoid X receptor (RXR) (AID 2283386; active = hit-call score of the fitted dose curve at least 0.9, where 1 is the maximum). The method in brief:
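HEK293T cells were dosed with compound and read 24 h later by fluorescence intensity in a protein-fragment complementation format, where Nurr1–RXRα interaction reconstitutes a split reporter. Activity was fitted as gain of signal relative to DMSO baseline.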

The nature of assay [3]: CEETOX_H295R_11DCORT: CeeTox H295R High-throughput Steroidogenesis Assay for 11-Deoxycortisol (11DCORT) (AID 2283432). Conditions: actives raise or lower the signal. The gist of the method: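 H295R cells prestimulated 48 h with 10 uM forskolin, then exposed 48 h to chemical in 0.1% DMSO. 11-Deoxycortisol in medium quantified by HPLC-MS/MS after MTBE extraction; bidirectional fit versus DMSO. MTT viability read in same wells.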

A short description of assay [4]: CEETOX_H295R_OHPREG: CeeTox H295R High-throughput Steroidogenesis Assay for OH-Pregnenolone (OHPREG) (AID 2283434). Conditions: actives raise or lower the signal. The method in brief:
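Hormone levels in spent medium were measured by tandem mass spectrometry following liquid-liquid extraction. Cells (H295R) had been forskolin-stimulated (10 uM, 48 h) before a 48 h chemical exposure at 0.1% DMSO, with activity fitted in both directions against DMSO.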

The nature of assay [5]: CEETOX_H295R_CORTIC: CeeTox H295R High-throughput Steroidogenesis Assay for Corticosterone (CORTIC) (AID 2283437).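 Note: corticosterone secreted into medium quantified by mass spectrometry.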 The note with it: actives raise or lower the signal. The gist of the method: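 Corticosterone secreted into medium is measured by reverse-phase HPLC with tandem MS following liquid-liquid extraction. Cells are forskolin-stimulated (10 uM, 48 h) before 48 h test exposure; activity fitted in both directions against DMSO.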

The nature of assay [6]: CEETOX_H295R_CORTISOL: CeeTox H295R High-throughput Steroidogenesis Assay for Cortisol (AID 2283438).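 Note: cortisol secreted into medium quantified by LC-MS/MS.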 The note with it: actives raise or lower the signal. The method in brief:
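H295R human adrenal cells were prestimulated 48 h with 10 uM forskolin, then exposed 48 h to test chemical (0.1% DMSO final). Medium cortisol was quantified by HPLC-MS/MS after MTBE extraction; bidirectional fitting relative to DMSO baseline.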

Assay [7] is described as follows: CEETOX_H295R_DOC: CeeTox H295R High-throughput Steroidogenesis Assay for DOC (AID 2283439). The note with it: actives raise or lower the signal. The gist of the method: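 H295R adrenal cells prestimulated 48 h with 10 uM forskolin, then exposed 48 h to test chemical (0.1% DMSO final). Medium 11-deoxycorticosterone extracted with MTBE, quantified by HPLC-MS/MS; bidirectional fit versus DMSO baseline; MTT viability in same wells.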

A short description of assay [8]: CEETOX_H295R_PROG: CeeTox H295R High-throughput Steroidogenesis Assay for Progesterone (PROG) (AID 2283442).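 For AC50: human H295R adrenal cells primed with 10 µM forskolin before dosing.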 The note with it: actives raise or lower the signal. The gist of the method:
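H295R adrenal cells prestimulated 48 h with 10 uM forskolin, then exposed 48 h to test chemical in 0.1% DMSO. Progesterone in medium quantified by HPLC-MS/MS after MTBE extraction; viability checked by MTT in same wells.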

Read-out in assay [9]: Fatty acid synthase (Homo sapiens) (UniProt P49327)
Briefly: LTEA_HepaRG_FASN: Life Technologies and Expression Analysis (LTEA) Assay for Fatty Acid Synthase (FASN) using HepaRG (AID 2283448). The note with it: mRNA level, 48 h; actives raise or lower the signal. The gist of the method:
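Differentiated human HepaRG cells were exposed for 48 h in serum-free induction medium to eight half-log concentrations up to 100 uM in 0.5% DMSO, in duplicate. FASN mRNA was quantified by TaqMan qRT-PCR, normalized to ACTB/GAPDH/POLR2A, and fitted bidirectionally against DMSO.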

Read-out in assay [10]: Cyclin D2 (CCND2), CCND2 (gene 894)
Briefly: LTEA_HepaRG_CCND2: Life Technologies and Expression Analysis (LTEA) Assay for Cyclin D2 (CCND2) using HepaRG (AID 2283449). The note with it: mRNA level, 48 h; actives raise or lower the signal. The gist of the method:
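Read-out is CCND2 mRNA level measured by qRT-PCR in human HepaRG liver cells and normalised to three housekeeping genes. Chemicals were applied for 48 h at up to 100 uM, with gain or loss fitted relative to 0.5% DMSO.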

Read-out in assay [11]: Cyclin Dependent Kinase Inhibitor 1A (CDKN1A), CDKN1A (gene 1026)
The assay is described as follows: LTEA_HepaRG_CDKN1A: Life Technologies and Expression Analysis (LTEA) Assay for Cyclin Dependent Kinase Inhibitor 1A (CDKN1A) using HepaRG (AID 2283450). Conditions: mRNA level, 48 h; actives raise or lower the signal. The method in brief: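 Differentiated HepaRG cells in serum-free induction medium, exposed 48 h in duplicate to eight half-log concentrations up to 100 uM in 0.5% DMSO. mRNA measured by TaqMan qRT-PCR, normalized to ACTB, GAPDH, POLR2A; bidirectional fit versus DMSO.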

Read-out in assay [12]: Cyclin D1 (CCND1), CCND1 (gene 595)
The assay is described as follows: LTEA_HepaRG_CCND1: Life Technologies and Expression Analysis (LTEA) Assay for Cyclin D1 (CCND1) using HepaRG (AID 2283451). The note with it: mRNA level, 48 h; actives raise or lower the signal. The method in brief:
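Differentiated HepaRG cells exposed 48 h in serum-free induction medium to eight half-log concentrations from 100 uM top, 0.5% DMSO, duplicates. CCND1 mRNA measured by Fluidigm TaqMan qRT-PCR, normalised to ACTB, GAPDH, POLR2A; bidirectional fit.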

Read-out in assay [13]: catalase (CAT), CAT (gene 847)
The assay is described as follows: LTEA_HepaRG_CAT: Life Technologies and Expression Analysis (LTEA) Assay for catalase (CAT) using HepaRG (AID 2283452). Conditions: mRNA level, 48 h; actives raise or lower the signal. The method in brief: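 Expression of CAT was quantified by TaqMan qRT-PCR with ACTB/GAPDH/POLR2A normalization after 48 h chemical exposure of HepaRG. Eight-point half-log series, top 100 uM, in 0.5% DMSO; gain or loss fitted against vehicle.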

Assay [14] deals with Peroxisome proliferator-activated receptor gamma (Homo sapiens) (UniProt P37231). The assay is described as follows: OT_PPARg_PPARgSRC1_1440: Odyssey Thera (OT) 24-hour Protein-Complementation Assay for Peroxisome Proliferator-activated Receptor Gamma/ SRC-1 Co-activator (AID 2283388; active = hit-call score of the fitted dose curve at least 0.9, where 1 is the maximum). The gist of the method: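 HEK293T transiently transfected with PPARg/SRC-1 split-Venus YFP fusions 48 h before dosing, then treated 24 h at 37C. Fixed cells imaged; nuclear/cytoplasmic 488 nm fluorescence ratio, gain of signal versus DMSO.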
Peroxisome proliferator-activated receptor gamma (Homo sapiens), sequence (P37231 whole entry, looked up, the tested form may be a part): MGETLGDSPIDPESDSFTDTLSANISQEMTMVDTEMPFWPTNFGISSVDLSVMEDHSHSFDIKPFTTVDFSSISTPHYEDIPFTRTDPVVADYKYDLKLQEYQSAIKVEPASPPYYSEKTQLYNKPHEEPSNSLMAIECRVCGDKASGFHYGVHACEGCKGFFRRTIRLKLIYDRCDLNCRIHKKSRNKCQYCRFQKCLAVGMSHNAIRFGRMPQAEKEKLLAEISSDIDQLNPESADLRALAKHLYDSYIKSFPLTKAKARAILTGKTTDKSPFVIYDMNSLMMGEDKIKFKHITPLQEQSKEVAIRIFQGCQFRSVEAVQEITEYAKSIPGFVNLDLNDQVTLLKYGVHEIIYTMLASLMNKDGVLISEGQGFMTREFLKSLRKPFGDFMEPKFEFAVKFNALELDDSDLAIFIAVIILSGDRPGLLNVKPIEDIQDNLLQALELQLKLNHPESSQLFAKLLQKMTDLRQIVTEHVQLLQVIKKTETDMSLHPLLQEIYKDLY

A short description of assay [15]: CEETOX_H295R_OHPROG: CeeTox H295R High-throughput Steroidogenesis Assay for OH-Progesterone (OHPROG) (AID 2283435). Conditions: actives raise or lower the signal. The gist of the method:
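H295R human adrenal cells were prestimulated 48 h with 10 uM forskolin, then exposed 48 h to test chemical (0.1% DMSO final). 17alpha-hydroxyprogesterone in medium was measured by HPLC-MS/MS after MTBE extraction; bidirectional fitting vs DMSO.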

The target in assay [16] is Peroxisome proliferator-activated receptor gamma (Homo sapiens) (UniProt P37231). The assay is described as follows: OT_PPARg_PPARgSRC1_0480: Odyssey Thera (OT) 8-hour Protein-Complementation Assay for Peroxisome Proliferator-activated Receptor Gamma / SRC-1 Co-activator (AID 2283387; active = hit-call score of the fitted dose curve at least 0.9, where 1 is the maximum). The gist of the method:
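HEK293T transiently transfected with PPARg and SRC-1 fused to Venus YFP fragments, compounds 8 h at 37C. Fixed, Draq5-stained cells imaged; nuclear/cytoplasmic 488 nm fluorescence ratio over at least 350 cells per image; gain fitted versus DMSO.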

Read-out in assay [17]: Tumor necrosis factor receptor superfamily member 6 (Homo sapiens) (UniProt P25445)
Briefly: LTEA_HepaRG_FAS: Life Technologies and Expression Analysis (LTEA) Assay for Fas cell surface death receptor (FAS) using HepaRG (AID 2283447). The note with it: mRNA level, 48 h; actives raise or lower the signal. The gist of the method: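 FAS transcript level was measured by TaqMan qRT-PCR against three housekeeping genes after 48 h chemical exposure. Cells were HepaRG, 0.5% DMSO vehicle, with a top concentration of 100 uM and half-log dilutions over eight points, in duplicate.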

Records with an inconclusive call do not appear. Activity calls are given as the source filed them. Rule for the calls, unless noted: active = hit-call score of the fitted dose curve at least 0.9, where 1 is the maximum; inactive = score below 0.9.

Fatty acid synthase (Homo sapiens), sequence (P49327 whole entry, looked up): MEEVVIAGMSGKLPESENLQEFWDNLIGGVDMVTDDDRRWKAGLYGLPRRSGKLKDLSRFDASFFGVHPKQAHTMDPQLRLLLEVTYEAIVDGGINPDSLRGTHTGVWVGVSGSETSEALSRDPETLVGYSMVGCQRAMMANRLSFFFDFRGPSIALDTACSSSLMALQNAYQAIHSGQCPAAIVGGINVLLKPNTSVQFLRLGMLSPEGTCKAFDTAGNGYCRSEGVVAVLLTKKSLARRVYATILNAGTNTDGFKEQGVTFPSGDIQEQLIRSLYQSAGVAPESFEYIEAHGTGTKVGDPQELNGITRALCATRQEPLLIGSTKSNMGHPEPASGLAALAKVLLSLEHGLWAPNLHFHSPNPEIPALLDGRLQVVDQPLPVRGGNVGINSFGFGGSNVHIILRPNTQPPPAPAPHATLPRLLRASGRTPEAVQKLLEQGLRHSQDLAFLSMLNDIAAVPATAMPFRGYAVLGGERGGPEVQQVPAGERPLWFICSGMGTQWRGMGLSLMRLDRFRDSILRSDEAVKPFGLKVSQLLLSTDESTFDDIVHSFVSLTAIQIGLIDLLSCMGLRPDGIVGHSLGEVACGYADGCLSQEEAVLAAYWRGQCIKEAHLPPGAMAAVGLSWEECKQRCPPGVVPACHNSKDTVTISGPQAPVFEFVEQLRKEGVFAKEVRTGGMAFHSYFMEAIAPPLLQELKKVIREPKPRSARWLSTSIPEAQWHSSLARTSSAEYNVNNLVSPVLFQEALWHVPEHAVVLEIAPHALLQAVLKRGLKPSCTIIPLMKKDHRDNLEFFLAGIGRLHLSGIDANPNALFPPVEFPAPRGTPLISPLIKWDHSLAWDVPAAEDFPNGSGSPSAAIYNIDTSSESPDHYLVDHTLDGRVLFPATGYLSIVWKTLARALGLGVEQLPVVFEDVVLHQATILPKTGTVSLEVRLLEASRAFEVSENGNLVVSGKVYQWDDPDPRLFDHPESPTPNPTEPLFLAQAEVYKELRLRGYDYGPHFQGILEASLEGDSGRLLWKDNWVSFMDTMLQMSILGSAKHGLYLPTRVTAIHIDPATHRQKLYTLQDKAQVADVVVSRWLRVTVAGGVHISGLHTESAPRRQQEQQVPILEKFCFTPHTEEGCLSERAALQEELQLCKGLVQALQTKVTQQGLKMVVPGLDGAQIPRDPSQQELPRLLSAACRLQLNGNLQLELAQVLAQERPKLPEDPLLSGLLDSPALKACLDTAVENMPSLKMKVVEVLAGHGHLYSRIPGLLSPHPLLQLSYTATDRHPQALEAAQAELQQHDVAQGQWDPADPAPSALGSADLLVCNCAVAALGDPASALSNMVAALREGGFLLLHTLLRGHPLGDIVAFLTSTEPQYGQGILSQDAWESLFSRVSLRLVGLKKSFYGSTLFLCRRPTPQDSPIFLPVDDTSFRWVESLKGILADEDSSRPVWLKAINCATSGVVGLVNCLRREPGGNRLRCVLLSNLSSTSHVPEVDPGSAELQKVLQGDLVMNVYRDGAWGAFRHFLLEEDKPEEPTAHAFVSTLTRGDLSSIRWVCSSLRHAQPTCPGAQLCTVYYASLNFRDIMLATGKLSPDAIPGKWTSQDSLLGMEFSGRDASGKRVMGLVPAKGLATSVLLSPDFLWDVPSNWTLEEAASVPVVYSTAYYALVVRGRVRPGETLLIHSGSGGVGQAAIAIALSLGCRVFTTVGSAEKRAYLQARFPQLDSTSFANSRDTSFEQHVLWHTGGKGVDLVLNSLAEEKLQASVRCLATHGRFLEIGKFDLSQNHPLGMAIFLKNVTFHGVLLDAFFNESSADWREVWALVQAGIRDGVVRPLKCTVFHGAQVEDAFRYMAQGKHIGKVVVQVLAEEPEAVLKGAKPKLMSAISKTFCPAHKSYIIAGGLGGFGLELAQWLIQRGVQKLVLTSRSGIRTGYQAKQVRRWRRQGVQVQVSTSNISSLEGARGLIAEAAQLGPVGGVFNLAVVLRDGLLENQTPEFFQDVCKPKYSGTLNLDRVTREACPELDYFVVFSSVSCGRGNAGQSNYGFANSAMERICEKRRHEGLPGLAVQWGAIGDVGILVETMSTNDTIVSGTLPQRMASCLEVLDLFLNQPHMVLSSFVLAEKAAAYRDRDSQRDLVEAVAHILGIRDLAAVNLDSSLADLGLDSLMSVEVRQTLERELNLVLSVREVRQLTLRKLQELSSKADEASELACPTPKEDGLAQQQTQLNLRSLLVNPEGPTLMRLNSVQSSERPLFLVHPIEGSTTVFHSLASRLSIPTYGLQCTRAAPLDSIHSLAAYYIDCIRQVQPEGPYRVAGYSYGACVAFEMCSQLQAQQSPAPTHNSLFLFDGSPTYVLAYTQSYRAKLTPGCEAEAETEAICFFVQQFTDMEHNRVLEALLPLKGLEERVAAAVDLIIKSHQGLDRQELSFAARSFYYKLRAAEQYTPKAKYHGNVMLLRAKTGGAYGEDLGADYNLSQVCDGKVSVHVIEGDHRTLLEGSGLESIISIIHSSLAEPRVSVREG

In the case of `Cc1ccc(N)c(N)c1`, the result in assay [1], in [2], in [3], in assay [4], in [5] and in assay [6] was inactive. Moreover, the call in assay [7], in [8], in assay [9], in assay [10], in assay [11] and in [12] was inactive. Further, the compound was classed as inactive in assay [13].

In general, AC50 refers to the concentration at which the activity in the assay is half-maximal. Turning to `CCOc1cccc(C2(N3CCN(c4ccccc4)CC3)CCC(C)CC2)c1` (configuration not stated), the call in assay [1], in assay [2], in [14], in [3], in assay [6] and in assay [9] was inactive. Also, the compound was called inactive in [10], in assay [11], in [12] and in assay [13]. Also, the AC50 in [4] was 81.7 µM (active); in assay [15], 35.7 µM (active); in assay [5], 23.6 µM (active); in assay [7] it was 29.8 µM (active); in assay [8] it was 35.5 µM (active).

Take `Clc1ccc(Cl)c(Cl)c1`: the compound was classed as inactive in assay [1], in assay [2], in [16], in assay [14], in assay [9] and in [11]. The outcome in assay [12] and in [13] was inactive.

With `CCN(CC)CCO`, the call in assay [1], in assay [2], in [14], in assay [17], in assay [9] and in [10] was inactive. Also, the compound was called inactive in assay [11], in [12] and in assay [13].

In the case of `c1ccc2c(c1)oc1ccccc12`, the compound was classed as inactive in [1], in assay [2], in assay [17], in assay [9], in assay [11] and in [12]. In assay [13], the result was inactive.

As for `CCN(CC)N=O`, the call in assay [1], in assay [2], in [14], in assay [9], in assay [10] and in [11] was inactive. The compound was classed as inactive in assay [12] and in [13].

Consider `OCCCl`, for which the call in assay [1], in assay [2], in [14], in assay [9], in assay [10] and in assay [11] was inactive. Further, the result in [12] and in assay [13] was inactive.

For the compound `Cc1ccc(N=C=O)cc1N=C=O`, the result in [1], in [2], in [14], in assay [3], in assay [4] and in assay [15] was inactive. The outcome in assay [5], in assay [6], in [7], in assay [8], in [17] and in assay [10] was inactive. The compound was classed as inactive in [12]. The AC50 in [9] is 15.9 µM (active); in [11], 72.2 µM (active); in assay [13] it was 19.7 µM (active).

As for `CN(C)C(=O)Nc1ccc(Cl)cc1`, the compound was classed as inactive in assay [1], in assay [2], in assay [14], in assay [9], in assay [11] and in [12]. Besides, the compound was called inactive in assay [13].

With `O=[N+]([O-])C(Br)(CO)CO`, the outcome in assay [2], in [16], in assay [14], in [9], in [10] and in assay [11] was inactive. Moreover, the call in assay [12] and in assay [13] was inactive.

As to `CN(C)c1ccccc1`, the compound was called inactive in assay [2], in assay [9], in [10], in [11], in assay [12] and in [13].

Consider `O=Cc1ccco1`, for which the result in assay [1], in assay [2], in [17], in [9], in assay [11] and in [12] was inactive. For the same compound, the compound was classed as inactive in [13].
